From PubChem BioAssay (EPA / NIEHS) come the findings set out here.

Results filed as inconclusive are left out. The source made the active and inactive calls. The calls were made as follows, unless noted: active = hit-call score of the fitted dose curve at least 0.9, where 1 is the maximum; inconclusive = response in the unintended direction; inactive = score below 0.9.

Read-out in one experiment: matrix metalloproteinase-1 (MMP1), MMP1 (gene 4312)
The experiment is described as follows: LTEA_HepaRG_MMP1: Life Technologies and Expression Analysis (LTEA) Assay for matrix metalloproteinase-1 (MMP1) using HepaRG (AID 2283658; active = hit-call score of the fitted dose curve at least 0.9, where 1 is the maximum; inactive = score below 0.9). The settings on record: mRNA level, 48 h; actives raise or lower the signal. In outline:
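In this screen, human liver HepaRG cultures receive each chemical in duplicate for 48 h (top 100 uM, 0.5% DMSO). MMP1 expression is then quantified by TaqMan qRT-PCR with ACTB/GAPDH/POLR2A normalization.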
As to `N#CSCSc1nc2ccccc2s1`, the call was inactive.

As for `O=C(O)c1ccccc1`, the molecule was called inactive.

Regarding `S=C([S-])NCCNC(=S)[S-].[Mn+2]`, the molecule was called inactive.

Regarding `COCCO`, the outcome was inactive.

Regarding `CCCCOCCOCCOCc1cc2c(cc1CCC)OCO2`, the molecule was classed as inactive.

In the next experiment the test system is Thyroperoxidase (TPO), gene 54314. The experiment is described as follows: CCTE_Simmons_AUR_rTPO: CCTE's Amplex UltraRed Assay for Thyroperoxidase (TPO) Inhibition, Simmons Lab (AID 2283662).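 Also: potency for loss of signal meaning inhibition of peroxidase activity.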
Conditions: not given
The gist of the method: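 Rat thyroid microsomes (5 ug protein) were incubated with test compound (8 concentrations, 5 nM–87.5 uM final, 0.5% DMSO), 25 uM Amplex UltraRed and 300 uM H2O2 in 200 mM phosphate buffer for 30 min at 37C in the dark; fluorescence read at 544/590 nm.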
For the molecule `N#CSCSc1nc2ccccc2s1`, the AC50 is 2.57 µM (active).

As for `O=C(c1ccc(O)cc1O)c1ccc(O)cc1O`, the concentration at half-maximal activity (AC50) was 0.19 µM (active).

Regarding `CC(C)CCCCCCc1ccc(O)cc1`, the AC50 was 20.6 µM (active).

Take `S=C([S-])NCCNC(=S)[S-].[Mn+2]`: the AC50 was 12.6 µM (active).

As for `CCCCOCCOCCOCc1cc2c(cc1CCC)OCO2`, the AC50 was 34.2 µM (active).

With `CCOC(=O)C(C)Oc1ccc(Oc2nc3ccc(Cl)cc3o2)cc1` (stereo unspecified), the AC50 is 43.6 µM (active).

Read-out in another experiment: xenobiotic metabolism (CYP1A2), CYP1A2 (gene 1544)
The experiment is described as follows: CLD_CYP1A2_6hr: CellzDirect (CLD) Gene Expression Assay for xenobiotic metabolism (CYP1A2) at 6 hours (AID 2283663).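 As to AC50: potency is for induction meaning a rise in mRNA above DMSO.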
Conditions: not given
The gist of the method: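 mRNA levels quantified by quantitative nuclease protection assay with chemiluminescence, 6 h after dosing human primary hepatocyte cultures (two donors) across several concentrations, vehicle 0.2% DMSO. Induction fitted upward versus DMSO; phase-contrast cytotoxicity annotated.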
`CCN(CC)C(=O)c1cccc(C)c1`: the outcome was inactive.

For the molecule `N#CSCSc1nc2ccccc2s1`, the molecule was classed as inactive.

Consider `COc1c(Cl)ccc(Cl)c1C(=O)O`, for which the outcome was inactive.

In the case of `CCNc1nc(N)nc(Cl)n1`, the result was inactive.

For the molecule `CC(C)(c1ccc(O)cc1)c1ccc(O)cc1`, the molecule was classed as inactive.

Regarding `CCCN(CCC)c1c([N+](=O)[O-])cc(C(F)(F)F)c(N)c1[N+](=O)[O-]`, the molecule was called inactive.

In the case of `CCCCOC(=O)C(C)Oc1ccc(Oc2ccc(C(F)(F)F)cn2)cc1` (stereo unspecified), the result was inactive.

With `CC1(C)C(C=C(Cl)Cl)C1C(=O)OCc1cccc(Oc2ccccc2)c1` (stereo unspecified), the molecule was called inactive.

Turning to `CCCCCOC(=O)COc1cc(N2C(=O)C3=C(CCCC3)C2=O)c(F)cc1Cl`, the molecule was classed as inactive.

With `CCC(C)OC(=O)N1CCCCC1CCO` (stereo unspecified), the molecule was called inactive.

For `S=C([S-])NCCNC(=S)[S-].[Mn+2]`, the molecule was called inactive.

Take `S=C(S)NCCNC(=S)S.[Mn+2].[S-]C([S-])=NCCN=C([S-])[S-].[Zn+2]`: the AC50 was 2.75 µM (active).

`COCCO`: the molecule was classed as inactive.

Consider `O=C(O)C1(C(=O)Nc2ccc(Cl)cc2Cl)CC1`, for which the molecule was called inactive.

As to `CCCCC(CC)CN1C(=O)C2C3C=CC(C3)C2C1=O` (stereo unspecified), the molecule was classed as inactive.

In the case of `CCCCOCCOCCOCc1cc2c(cc1CCC)OCO2`, the AC50 is 5.75 µM (active).

As to `CCOC(=O)C(C)Oc1ccc(Oc2nc3ccc(Cl)cc3o2)cc1` (stereo unspecified), the call was inactive.

On to `CCSC(=O)N(CC(C)C)CC(C)C`, for which the molecule was classed as inactive.

Regarding `CCN(Cc1c(F)cccc1Cl)c1c([N+](=O)[O-])cc(C(F)(F)F)cc1[N+](=O)[O-]`, the AC50 was 1.74 µM (active).

As for `CCOC(=O)C(C)Oc1ccc(Oc2cnc3cc(Cl)ccc3n2)cc1` (stereo unspecified), the molecule was classed as inactive.
